Results taken from PubChem BioAssay AID574 (The Scripps Research Institute Molecular Screening Center, 2007).
About 450 (0.69%) of roughly 65,000 compounds were called active. This is one part of a sample in which actives are shown more often than they occur.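 Rule for the calls: active = activation above a set limit, the screen-wide mean activation plus 3 SD (cut at about 8.5% in these data); inactive = the rest.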

target: 5-hydroxytryptamine receptor 1E (Homo sapiens) (UniProt P28566); assay: activation of human serotonin 5HT1E receptor – cell-based, HTS, primary screen (AID 574); conditions: CHO 5-HT1E Ga15 NFAT-bla reporter, FRET; at 6 µM; active compounds read high; 0% DMSO wells, 100% control agonist wells;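 note: 100% = positive control agonist at 1 µM giving full maximal response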
Sequence (P28566 whole entry, looked up): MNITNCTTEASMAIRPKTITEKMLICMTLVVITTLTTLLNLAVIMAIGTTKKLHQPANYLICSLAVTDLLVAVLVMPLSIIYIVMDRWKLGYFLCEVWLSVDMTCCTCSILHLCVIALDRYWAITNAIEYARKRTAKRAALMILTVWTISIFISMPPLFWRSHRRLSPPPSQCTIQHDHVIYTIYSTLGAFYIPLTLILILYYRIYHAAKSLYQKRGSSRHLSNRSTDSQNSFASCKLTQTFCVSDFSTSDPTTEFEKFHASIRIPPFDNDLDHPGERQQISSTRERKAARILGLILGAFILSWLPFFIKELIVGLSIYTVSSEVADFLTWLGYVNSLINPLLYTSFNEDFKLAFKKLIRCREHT

activation, inactive:
Cc1ccc2nc3n(c(=O)c2c1)CCC3 -0.8%
CCOCC(=O)NCc1ccc2c(c1)cc(C)n2C 0.7%
COc1ccccc1-n1cnc2cc(C(=O)NCC3CCCO3)ccc21 (centres undefined) 0%
CC(C)OC(=O)CN1C(=O)c2ccccc2C1=O 0.5%
CCOC(=O)CCc1c(C)c(C#N)c2[nH]c3ccccc3n2c1=O -0.2%
O=C(OC1CCOC1=O)c1ccc(-c2nc3ccccc3s2)s1 (centres undefined) -0.6%
CC1CCCC(N2CCN(C(=O)c3ccc(F)cc3)CC2)C1 (centres undefined) -0.1%
CCOc1ccccc1C1C(C(=O)OC)=CN(C)C=C1C(=O)OC 7.1%
CC1CCCC(NC(=O)CN2CCN(Cc3ccc(Cl)cc3)C2=O)C1C (centres undefined) -0.6%
Cc1cc(C(=O)COC(=O)c2cccs2)c(C)n1-c1c(C)n(C)n(-c2ccccc2)c1=O -0.2%
Cc1cc(C(=O)OCC(=O)c2c(N)n(C)c(=O)n(C)c2=O)c(C)o1 0.7%
O=C(CCn1c(=S)[nH]c2ccccc2c1=O)NCCCN1CCCC1=O -0.3%
O=C(CN1CCN(CC(=O)Nc2ccc3c(c2)OCO3)CC1)Nc1ccc(F)cc1 -0.7%
CC(C)(C)OC(=O)c1c(N)n(CCCN2CCCC2=O)c2nc3ccccc3nc12 2.2%
COc1ccccc1C(=O)N1CCN=C1SCc1cccnc1 -0.4%
CCOC(=O)Cn1c2c(c(-c3ccccc3OC)cc1=O)CCCC2 -0.4%
O=C(Nc1ccccc1C(=O)N1CCOCC1)C1CCC(=O)N1C1CCCC1 (centres undefined) 0.6%
COc1ccc(C(=O)N(Cc2ccc(N(C)C)cc2)C2CCS(=O)(=O)C2)cc1 (centres undefined) 0.3%
CCn1c(CNc2ccc(OC)cc2)nnc1SCC(=O)c1ccc(OC)cc1 0.6%
c1n[nH]c(NCc2ccc3c(c2)OCO3)n1 -0.5%
COc1ccc(OCC(=O)OCC(=O)Nc2ccc(S(=O)(=O)N3CCCCC3)cc2)cc1 -0.3%
COc1ccccc1C(=O)C(O)c1ccccc1OC (centres undefined) -0.2%
O=S(=O)(NCc1ccccc1Cl)c1cnc[nH]1 0.3%
Cc1ccc(-c2cc(C(F)(F)F)n3nc(C(=O)N4CCCC4)cc3n2)cc1 0.8%
COc1ccc(S(=O)(=O)Nc2c(C)n(C)n(-c3ccccc3)c2=O)cc1 -1.6%
CS(=O)(=O)N(C(=O)NC(=O)NC1CCS(=O)(=O)C1)C1CCCCC1 (centres undefined) 0.1%
COC(=O)c1ccc(CSc2nc3ccccc3c(=O)n2-c2cccc(OC)c2)o1 1.3%
O=C1NC(c2ccncc2)Nc2sc3c(c21)CCCC3 (centres undefined) 0.1%
Cc1cnc(C(=O)OCC(=O)Nc2ccc(Cl)cc2Cl)cn1 0.2%
CCOC(=O)c1cc2c(n(-c3ccc(C)cc3)c1=O)CCCC2=O 0.8%
COc1ccc(/C(O)=C2/C(=O)C(=O)N(c3nc(C)c(C)s3)C2c2ccco2)cc1 (centres undefined) 0.5%
Cn1c(NC(=O)c2ccco2)c(-c2ccccc2Cl)c(=O)c2ccccc21 0.2%
C=CCn1c(N)c(C(=O)OCC(C)C)c2nc3ccccc3nc21 0.4%
CC(C)Cn1c(CCC(=O)O)ccc1-c1cccs1 0.6%
NC(CSC12CC3CC(CC(C3)C1)C2)C(=O)O (centres undefined) 0.4%
CCN(CC)P(=O)(C(NC(=O)OC)C(F)(F)C(F)(F)C(F)(F)C(F)F)N(CC)CC (centres undefined) 0.8%
CCCCn1nnnc1NCc1cc(OC)c(OC)c(OC)c1 -0.7%
Nc1nnnn1/N=C/c1cccs1 -0.8%
Cc1ccc(CNC(=O)CCCNC(=O)c2ccc(Cl)cc2)n1C -0.6%
N#Cc1c(/N=C/N2CCCC2)oc(-c2ccccc2)c1-c1ccccc1 0.2%
CCc1c(C)nc(N)n2c(SCC(=O)N3CCN(c4ccccc4)CC3)nnc12 -0.4%
CC(CCO)Nc1nc2c([nH]1)c(=O)n(C)c(=O)n2C (centres undefined) -1.6%
O=C(O)CC(Cn1cnnn1)c1ccccc1 (centres undefined) 1.2%
COc1ccc(C2OC(=O)CC2C(=O)NC(C)C)cc1 (centres undefined) 0.2%
COc1ccc(S(=O)(=O)Nc2ccc3c(c2)OCO3)cc1Cl -1.3%
O=C(/C(=N\O)n1cncn1)c1ccc(Br)cc1Br 0.1%
CCOc1ccc(C(CC(=O)O)NC(=O)COc2ccccc2)cc1 (centres undefined) -1.3%
CC(=O)c1cccc(NC(=O)N2CCCC2C(=O)NCCC(C)C)c1 (centres undefined) -0.1%
O=C(Nc1ccccc1C(F)(F)F)c1cc(-c2ccc(O)cc2)on1 0.1%
CC1(C)Cc2ccccc2-c2nnc(-c3cccc(O)c3)n21 0.2%
NC(=S)c1ccc(C(N)=S)o1 0%
O=C(Nc1c(-c2ccccc2)nc2c(Br)cc(Br)cn12)c1ccco1 -0.3%
Cc1nc(NCCN)c(C#N)c2c1COC(C)(C)C2 -0.4%
CCc1c(C)sc(NC(=O)c2ccc(Br)o2)c1C(=O)OC 0.2%
O=C(CC(NCCN1CCOCC1)C(=O)O)Nc1cccc(Cl)c1 (centres undefined) -1.2%
CC(=C1C(=O)c2ccccc2C1=O)N1CCN(c2ccccn2)CC1 0.2%
COc1cccc(C(CC(=O)NCCN2CCOCC2)NS(=O)(=O)c2ccc(C)cc2)c1OC (centres undefined) 0.5%
O=C(CN(Cc1ccccc1)C(=O)c1ccc2c(c1)OCCO2)NCc1ccc2c(c1)OCO2 -1.2%
CCCS(=O)(=O)N1CCCC(C(=O)NCc2ccco2)C1 (centres undefined) 0.6%
Cc1nc2c(-c3ccccc3)c(C)[nH]n2c(=O)c1Cl -0.7%

activation, active:
C=CCC(NCCCO)c1cccc(OC)c1OC (centres undefined) 10.3%
O=C(CC(Cc1ccccc1)C(=O)O)NCCc1ccc2c(c1)OCO2 (centres undefined) 10.3%
COc1cccc2cc(C(C)N(CCCN3CCOCC3)C(=O)Nc3ccc(Cl)cc3)oc12 (centres undefined) 15.9%
O=C(CCn1c(=O)[nH]c2ccccc2c1=O)NCCCN1CCN(c2cccc(Cl)c2)CC1 11.7%
